Laboratory results as given in PubChem BioAssay (EPA / NIEHS).
Active and inactive are the calls of the source. Rule for the calls: active = hit-call score of the fitted dose curve at least 0.9, where 1 is the maximum; inactive = score below 0.9.

Tests used:
[1] = molecular target: Transcription factor E2F1 (Homo sapiens) (UniProt Q01094); assay: ATG_E2F_CIS: Attagene CIS-FACTORIAL HepG2 Assay for human E2F Transcription Factor 1 (AID 2282935); conditions: HepG2 Attagene cis-reporter, E2F reporter RNA transcripts; actives raise or lower the signal
Method in brief: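 Liver-derived HepG2 cells expressing transfected promoter-driven reporter units received test chemical for 24 hours. Signal gains or losses were fitted bidirectionally against DMSO.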

[2] = ATG_E_Box_CIS: Attagene CIS-FACTORIAL HepG2 Assay for human Enhancer Box (E-box) (AID 2282936); conditions: HepG2 E-box cis-reporter transcription, actives raise or lower the signal
Method in brief: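 In this cell-based setup, HepG2 cells bearing transfected promoter-driven reporter units were exposed to chemicals for 24 h; reporter transcripts were amplified, 6-FAM-labelled, cut with HpaI and sized by capillary electrophoresis.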

[3] = ATG_M_61_CIS: Attagene CIS-FACTORIAL HepG2 Assay for M61 Transcription Factor (Internal Marker) (AID 2282937); conditions: HepG2 Attagene CIS-FACTORIAL M61 internal marker reporter; actives raise or lower the signal
Method in brief: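 This endpoint serves as an internal background control within a multiplexed HepG2 cis-reporter panel. Cells are exposed for 24 h; reporter mRNA is amplified, fluorescently labelled and sized by capillary electrophoresis, with DMSO as negative control.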

[4] = ATG_EGR_CIS: Attagene CIS-FACTORIAL HepG2 Assay for human Early Growth Response 1 (EGR1) (AID 2282938); conditions: HepG2 Attagene CIS-FACTORIAL EGR reporter mRNA; actives raise or lower the signal
Method in brief: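 HepG2, transient MRTU transfection (cis promoters), 24 h compound. RNA → RT (oligo-dT) → PCR → 6-FAM labelling → HpaI cut → CE fluorescence. Bidirectional fit, DMSO baseline.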

[5] = ATG_ERE_CIS: Attagene CIS-FACTORIAL HepG2 Assay for Estrogen Response Element (ERE) (AID 2282940); conditions: HepG2 ERE cis-reporter, Attagene RNA transcript; actives raise or lower the signal
Method in brief: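 After a 24 h chemical treatment, RNA from reporter-transfected HepG2 cells is reverse-transcribed, PCR-amplified and fluorescently labelled. Fragments separated by capillary electrophoresis give reporter signal; DMSO serves as negative control.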

[6] = ATG_Ets_CIS: Attagene CIS-FACTORIAL HepG2 Assay for human Erythroblast Transformation Specific (ETS) (AID 2282941); conditions: HepG2 ETS cis-reporter transcription, actives raise or lower the signal
Method in brief: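 Cis-regulated reporter mRNA induction in HepG2 (transient transfection), 24 h exposure, RT-PCR plus capillary electrophoresis detection; DMSO serves as negative control and baseline.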

[7] = molecular target: Hepatocyte nuclear factor 3-beta (Homo sapiens) (UniProt Q9Y261); assay: ATG_FoxA2_CIS: Attagene CIS-FACTORIAL HepG2 Assay for human Forkhead box A2 (FOXA2) (AID 2282942); conditions: HepG2 cis-reporter transcription factor activity, 24 h; actives raise or lower the signal
Method in brief: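 Cells: HepG2, transient multiplex reporter transfection. Exposure 24 h. Detection: reporter-specific RT-PCR, fluorescent labelling, restriction digest, capillary electrophoresis. Analysis: bidirectional curve fit, DMSO as negative control.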

[8] = ATG_FoxO_CIS: Attagene CIS-FACTORIAL HepG2 Assay for human Forkhead box O (FoxO) (AID 2282943); conditions: HepG2 Attagene cis-reporter, FoxO element, mRNA; actives raise or lower the signal
Method in brief: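 Read-out: fluorescence of 6-FAM-labelled reporter cDNA fragments resolved by capillary electrophoresis. Transiently transfected HepG2 cells were dosed for 24 h; activity fitted in both directions relative to DMSO controls.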

[9] = ATG_GATA_CIS: Attagene CIS-FACTORIAL HepG2 Assay for human GATA Binding Protein (AID 2282944); conditions: HepG2 GATA cis-element reporter, Attagene multiplex mRNA; actives raise or lower the signal
Method in brief: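 Cells: HepG2, transiently transfected with cis-regulated reporter transcription units. Exposure: 24 h. Detection: RT-PCR plus capillary electrophoresis of FAM-labeled fragments. Analysis: bidirectional, DMSO as baseline.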

[10] = ATG_GLI_CIS: Attagene CIS-FACTORIAL HepG2 Assay for human Zinc Finger Protein GLI1 (AID 2282945); conditions: HepG2, Attagene cis-factorial reporter mRNA, GLI element; actives raise or lower the signal
Method in brief: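 Transiently transfected HepG2 cells report endogenous transcription factor activity via cis-element-driven reporter units. After 24 h compound exposure, reporter mRNA was measured by RT-PCR with capillary electrophoresis; bidirectional fitting against DMSO baseline.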

[11] = molecular target: Bile acid receptor (Homo sapiens) (UniProt Q96RI1); assay: ATG_IR1_CIS: Attagene CIS-FACTORIAL HepG2 Assay for human Nuclear Receptor Subfamily 1 Group H Member 4 (NR1H4), IR1 submotif (AID 2282946); conditions: IR1 reporter transcription, actives raise or lower the signal
Method in brief: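 Fluorescence of capillary-separated, HpaI-digested RT-PCR reporter products gave IR1-element mRNA induction in HepG2 cells 24 h after dosing. Endogenous transcription factors drove the cis-regulated reporters; activity was fitted bidirectionally against DMSO.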

[12] = ATG_GRE_CIS: Attagene CIS-FACTORIAL HepG2 Assay for human Glucocorticoid Response Elements (GRE) (AID 2282947); conditions: HepG2 GRE cis-reporter, Attagene multiplex mRNA; actives raise or lower the signal
Method in brief: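 Fluorescence intensity of reporter-specific cDNA fragments, separated by capillary electrophoresis, provides the signal. Constructs carry cis-regulating promoters in transiently transfected HepG2 liver cells; 24 h incubation; fitting is bidirectional against DMSO.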

[13] = ATG_ISRE_CIS: Attagene CIS-FACTORIAL HepG2 Assay for human Interferon Regulatory Factor 1 (IRF1) binding to an Interferon-Stimulated Response Element (ISRE) (AID 2282948); conditions: HepG2 ISRE cis-reporter (Attagene), mRNA transcription readout; actives raise or lower the signal
Method in brief: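 Multiplexed mRNA reporter readout in human liver HepG2 cells: cis-element-driven reporters transfected, compound added for 24 h, transcripts amplified, fluorescently labelled and sized by capillary electrophoresis; curve fitting bidirectional against DMSO.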

[14] = ATG_M_32_CIS: Attagene CIS-FACTORIAL HepG2 Assay for M32 Transcription Factor (Internal Marker) (AID 2282949); conditions: HepG2 Attagene cis-factorial M32 reporter, mRNA; actives raise or lower the signal;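 note: background control marker of the multiplexed CIS panel rather than a real target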
Method in brief: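 HepG2 human liver cells transiently transfected with cis-promoter-driven multiple reporter transcription units, dosed 24 h. Reporter mRNA quantified by RT-PCR, FAM-labelled primer extension, HpaI digest and capillary electrophoresis; bidirectional fit versus DMSO baseline.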

[15] = ATG_M_06_CIS: Attagene CIS-FACTORIAL HepG2 Assay for M06 Transcription Factor (Internal Marker) (AID 2282950); conditions: HepG2 Attagene CIS-FACTORIAL M06 internal marker reporter; actives raise or lower the signal
Method in brief: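 Measured 24 h post-dosing in transiently transfected HepG2 cells, this internal-marker endpoint reports reporter mRNA via RT-PCR with fluorescent primer extension and capillary electrophoresis. DMSO served as negative control and baseline for bidirectional fitting.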

[16] = molecular target: Hypoxia-inducible factor 1-alpha (Homo sapiens) (UniProt Q16665); assay: ATG_HIF1a_CIS: Attagene CIS-FACTORIAL HepG2 Assay for human Hypoxia Inducible Factor 1 (HIF1A) (AID 2282951); conditions: HepG2 Attagene cis-factorial HIF1a reporter transcription; actives raise or lower the signal
Method in brief: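 HepG2, transient cis-reporter library, 24 h dosing. RNA → RT (oligo dT) → PCR → 6-FAM primer extension → HpaI → CE. Bidirectional curve fit vs DMSO.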

[17] = molecular target: Hepatocyte nuclear factor 6 (Homo sapiens) (UniProt Q9UBC0); assay: ATG_HNF6_CIS: Attagene CIS-FACTORIAL HepG2 Assay for human Hepatocyte Nuclear Factor 6 (HNF6) (AID 2282952); conditions: HepG2 Attagene cis-factorial HNF6 reporter transcription; actives raise or lower the signal
Method in brief: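 Endogenous factor activity read in transiently transfected HepG2 via promoter-regulated reporter transcripts. RNA harvested 24 h post-dosing, reverse-transcribed, PCR-amplified, FAM-labelled, HpaI-digested and resolved by capillary electrophoresis; fitted in both directions against DMSO.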

[18] = ATG_MRE_CIS: Attagene CIS-FACTORIAL HepG2 Assay for human Metal Responsive Element (MRE) (AID 2282954); conditions: HepG2 MRE cis-reporter transcription, Attagene multiplex; actives raise or lower the signal
Method in brief: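 Measured here is mRNA induction from an MRE cis-element reporter in HepG2 after 24 h, quantified by fluorescence of labelled RT-PCR products on capillary electrophoresis; gain- and loss-of-signal fits use DMSO as baseline.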

[19] = molecular target: Heat shock factor protein 1 (Homo sapiens) (UniProt Q00613); assay: ATG_HSE_CIS: Attagene CIS-FACTORIAL HepG2 Assay for human Heat Shock Transcription Factor 1 (HSE) (AID 2282953); conditions: HepG2 HSE cis-reporter, Attagene RNA transcription; actives raise or lower the signal
Method in brief: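 Reporter mRNA induction in HepG2 is measured 24 h after dosing, using transiently transfected multiplexed cis-regulated reporter units. Signal comes from capillary electrophoresis of labelled RT-PCR products, with DMSO as negative control.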

Measured: AC50

Chain of Hepatocyte nuclear factor 3-beta (Homo sapiens) (Q9Y261 whole entry, looked up): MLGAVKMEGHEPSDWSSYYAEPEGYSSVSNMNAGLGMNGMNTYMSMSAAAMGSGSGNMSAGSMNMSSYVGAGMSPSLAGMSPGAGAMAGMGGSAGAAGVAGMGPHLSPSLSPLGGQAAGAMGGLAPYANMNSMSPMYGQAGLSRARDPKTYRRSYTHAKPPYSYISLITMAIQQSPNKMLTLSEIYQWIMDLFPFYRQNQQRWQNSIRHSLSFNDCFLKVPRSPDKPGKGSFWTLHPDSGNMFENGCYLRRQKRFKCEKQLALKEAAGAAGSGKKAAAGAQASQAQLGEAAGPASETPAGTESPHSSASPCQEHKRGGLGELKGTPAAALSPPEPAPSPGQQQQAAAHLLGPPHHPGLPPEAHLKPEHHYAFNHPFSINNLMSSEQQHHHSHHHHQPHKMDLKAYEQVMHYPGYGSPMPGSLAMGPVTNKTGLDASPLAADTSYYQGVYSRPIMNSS
Chain of Transcription factor E2F1 (Homo sapiens) (Q01094 whole entry, looked up): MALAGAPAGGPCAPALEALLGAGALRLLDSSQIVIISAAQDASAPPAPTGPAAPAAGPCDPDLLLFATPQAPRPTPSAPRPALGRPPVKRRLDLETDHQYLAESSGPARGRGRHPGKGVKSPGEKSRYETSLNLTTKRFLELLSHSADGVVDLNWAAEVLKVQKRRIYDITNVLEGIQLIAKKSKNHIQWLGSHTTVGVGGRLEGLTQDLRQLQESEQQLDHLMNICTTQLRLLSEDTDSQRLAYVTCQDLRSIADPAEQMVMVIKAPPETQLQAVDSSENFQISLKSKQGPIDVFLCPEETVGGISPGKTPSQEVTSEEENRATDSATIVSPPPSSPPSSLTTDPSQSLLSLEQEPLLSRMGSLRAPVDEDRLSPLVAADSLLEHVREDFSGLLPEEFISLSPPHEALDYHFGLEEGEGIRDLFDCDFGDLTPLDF
Chain of Hypoxia-inducible factor 1-alpha (Homo sapiens) (Q16665 whole entry, looked up): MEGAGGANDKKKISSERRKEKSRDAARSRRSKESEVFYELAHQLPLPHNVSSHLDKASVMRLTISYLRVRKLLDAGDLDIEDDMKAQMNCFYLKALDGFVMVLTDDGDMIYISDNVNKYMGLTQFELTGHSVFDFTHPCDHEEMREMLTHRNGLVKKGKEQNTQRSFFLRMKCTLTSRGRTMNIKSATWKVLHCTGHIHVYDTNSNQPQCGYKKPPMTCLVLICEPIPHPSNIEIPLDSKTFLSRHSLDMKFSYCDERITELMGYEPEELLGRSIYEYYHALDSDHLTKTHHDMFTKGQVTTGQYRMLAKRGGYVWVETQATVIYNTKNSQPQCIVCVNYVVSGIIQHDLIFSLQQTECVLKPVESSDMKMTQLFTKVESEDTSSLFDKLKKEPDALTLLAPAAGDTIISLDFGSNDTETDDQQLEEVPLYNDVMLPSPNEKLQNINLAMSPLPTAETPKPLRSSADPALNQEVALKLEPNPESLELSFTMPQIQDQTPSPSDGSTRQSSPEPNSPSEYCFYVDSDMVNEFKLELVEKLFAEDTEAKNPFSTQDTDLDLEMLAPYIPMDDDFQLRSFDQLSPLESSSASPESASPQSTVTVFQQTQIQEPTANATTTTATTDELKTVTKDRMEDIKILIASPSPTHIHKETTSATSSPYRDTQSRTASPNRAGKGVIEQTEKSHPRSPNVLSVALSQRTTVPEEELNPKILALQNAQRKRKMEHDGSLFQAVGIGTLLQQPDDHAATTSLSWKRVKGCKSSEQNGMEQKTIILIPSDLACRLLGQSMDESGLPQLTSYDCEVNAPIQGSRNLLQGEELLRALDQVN
Chain of Bile acid receptor (Homo sapiens) (Q96RI1 whole entry, looked up): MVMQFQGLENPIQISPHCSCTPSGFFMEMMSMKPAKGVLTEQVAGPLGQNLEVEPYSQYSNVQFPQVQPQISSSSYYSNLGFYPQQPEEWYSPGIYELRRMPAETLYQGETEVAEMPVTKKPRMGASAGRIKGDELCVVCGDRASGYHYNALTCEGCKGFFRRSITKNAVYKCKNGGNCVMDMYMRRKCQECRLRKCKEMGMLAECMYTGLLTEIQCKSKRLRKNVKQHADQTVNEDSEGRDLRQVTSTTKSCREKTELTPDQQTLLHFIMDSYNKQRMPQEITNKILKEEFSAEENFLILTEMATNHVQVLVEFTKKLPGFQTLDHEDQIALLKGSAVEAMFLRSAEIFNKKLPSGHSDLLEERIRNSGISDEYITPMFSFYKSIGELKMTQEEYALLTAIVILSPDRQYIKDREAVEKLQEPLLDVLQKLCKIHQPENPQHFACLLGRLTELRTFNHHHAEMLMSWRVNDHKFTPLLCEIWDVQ
Chain of Heat shock factor protein 1 (Homo sapiens) (Q00613 whole entry, looked up): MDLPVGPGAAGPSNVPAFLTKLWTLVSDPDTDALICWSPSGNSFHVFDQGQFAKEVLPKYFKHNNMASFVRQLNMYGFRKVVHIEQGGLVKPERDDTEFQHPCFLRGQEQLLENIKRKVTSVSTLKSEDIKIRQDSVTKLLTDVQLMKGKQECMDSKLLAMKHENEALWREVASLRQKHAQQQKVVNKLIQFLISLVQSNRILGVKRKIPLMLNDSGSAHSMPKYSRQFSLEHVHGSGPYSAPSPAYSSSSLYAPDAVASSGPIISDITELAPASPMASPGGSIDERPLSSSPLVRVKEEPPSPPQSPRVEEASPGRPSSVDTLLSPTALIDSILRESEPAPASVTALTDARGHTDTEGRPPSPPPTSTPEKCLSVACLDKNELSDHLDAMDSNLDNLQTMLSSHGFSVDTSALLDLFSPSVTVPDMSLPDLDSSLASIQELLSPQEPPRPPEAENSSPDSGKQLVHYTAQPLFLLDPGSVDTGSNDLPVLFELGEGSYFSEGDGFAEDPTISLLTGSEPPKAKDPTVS
Chain of Hepatocyte nuclear factor 6 (Homo sapiens) (Q9UBC0 whole entry, looked up): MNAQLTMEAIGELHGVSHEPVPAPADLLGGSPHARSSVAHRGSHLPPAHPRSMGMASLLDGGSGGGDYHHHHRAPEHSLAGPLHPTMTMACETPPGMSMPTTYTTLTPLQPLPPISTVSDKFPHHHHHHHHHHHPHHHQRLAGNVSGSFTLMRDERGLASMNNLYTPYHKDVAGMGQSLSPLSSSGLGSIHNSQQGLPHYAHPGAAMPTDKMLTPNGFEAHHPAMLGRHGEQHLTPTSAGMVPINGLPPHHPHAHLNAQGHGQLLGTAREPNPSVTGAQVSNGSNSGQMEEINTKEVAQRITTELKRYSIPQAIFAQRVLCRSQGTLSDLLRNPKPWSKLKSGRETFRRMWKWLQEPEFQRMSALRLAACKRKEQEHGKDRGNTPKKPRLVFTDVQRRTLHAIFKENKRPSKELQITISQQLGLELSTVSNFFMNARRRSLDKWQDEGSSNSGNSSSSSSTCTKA

CCCCOCC1CO1 (stereo not given)
not listed: [19]
inactive: all other assays above

CCN(CC)c1ccccc1
not listed: [9] | [19]
inactive: all other assays above

Cc1ccc(O)cc1C
active: [5] 160 µM
not listed: [9] | [11] | [12] | [17]
inactive: all other assays above

O=C(O)C(Cl)Cl
not listed: [11] | [19]
inactive: all other assays above

c1cc2c3c(cccc3c1)CC2
not listed: [11]
inactive: all other assays above

CCC(C)(C)c1ccc(O)cc1
active: [1] 52.4 µM | [5] 2.25 µM | [11] 33.4 µM | [16] 33.4 µM
not listed: [9]
inactive: all other assays above

COP(N)(=S)OC
inactive: all assays above

CCOP(=S)(OCC)SCn1nnc2ccccc2c1=O
active: [4] 9.67 µM | [5] 7.39 µM | [19] 166 µM | [18] 78.5 µM
inactive: all other assays above

O=NN1CCCC1
not listed: [19]
inactive: all other assays above

Oc1ccccc1Br
inactive: all assays above

CC(Cl)(Cl)C(=O)O
not listed: [11]
inactive: all other assays above

COC(N)=O
active: [16] 100 µM
not listed: [9] | [19]
inactive: all other assays above

C=C(C)C(=O)OCC1CO1 (stereo not given)
inactive: all assays above

CCOC(=O)c1ccccc1C(=O)OCC
not listed: [11] | [19]
inactive: all other assays above

CCCCN(CCCC)SN(C)C(=O)Oc1cccc2c1OC(C)(C)C2
active: [5] 14.7 µM
not listed: [11]
inactive: all other assays above

O=P1(N(CCCl)CCCl)NCCCO1 (stereo not given)
active: [5] 3.3 µM
not listed: [16]
inactive: all other assays above
